The full ranking holds about 68,000 sequences; the median of “fluorescence intensity (a.u.)” is about 9,100, and the highest 2% start at about 16,000. For the sample, the highest values were picked, then their nearest neighbours and some sequences at random.

Sequence of OsWRKY34 (Q0JBA9 entry or part of it): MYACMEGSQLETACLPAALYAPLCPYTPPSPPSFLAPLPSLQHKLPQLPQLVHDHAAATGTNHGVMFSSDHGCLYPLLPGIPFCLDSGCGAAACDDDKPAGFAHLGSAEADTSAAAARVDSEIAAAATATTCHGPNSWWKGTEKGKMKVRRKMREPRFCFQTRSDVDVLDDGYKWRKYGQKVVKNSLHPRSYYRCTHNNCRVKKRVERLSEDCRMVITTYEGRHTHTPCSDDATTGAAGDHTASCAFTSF

This test deals with OsWRKY34 (Oryza sativa, UniProt Q0JBA9 1-250). In words: protein-binding microarray (RPBM); PBS, 2% BSA, 51.3 ng/ul salmon testes DNA, 50 uM zinc acetate, 200 nM TF, 25 C, 1 h; high values mean tight binding. The settings on record: protein: recombinant; tags: N-terminal polyhistidine and DsRed monomer fusion (pET32a); label: CyDye5-dUTP incorporated in the synthesized complementary strand; 3' TTTTT single-stranded linker to array surface; dsDNA, one strand shown. A digest of the protocol:
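Binding signal is defined as the fluorescence intensity of each feature in arbitrary units, read on an Axon 4000B scanner. Transcription factors with N-terminal polyhistidine and DsRed fusions came from E. coli BL21-CodonPlus and were purified on Ni–NTA. They were incubated at 200 nM for 1 h at 25 °C on a custom Agilent array that had been made double-stranded with Cy5-dUTP, with 50 µM zinc acetate present, and the array was washed.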
With “GGCGCCGGGGTGGGGTGGTGCTGGAGCCACCGGAGGAGCGCGGAGTCACCTAGTGCAG”, the binding signal was 9730 fluorescence intensity (a.u.).

With “TTCTCCCTTTATTTTTGTTTATATAATTTCCAGATCAAAGCGGAGTCACCTAGTGCAG”, the binding signal was 8890 fluorescence intensity (a.u.).

As to “TTTTTTTCTGGGGTTGCTTAGAATGGTACTAACTATGATTCGGAGTCACCTAGTGCAG”, the binding signal is 8900 fluorescence intensity (a.u.).

For the sequence “TACCACCACTGTTCGTTTCGTTTGTTGGGTTTCGGTCATCCGGAGTCACCTAGTGCAG”, the binding signal was 8360 fluorescence intensity (a.u.).

As to “CTTCTTCCACTTGAAGCTTTTTCTCTCTTGGTCTTATCCTCGGAGTCACCTAGTGCAG”, the binding signal is 9690 fluorescence intensity (a.u.).

Take “CGGGGCGTGAGGGGTTATGAGTATATTTGTATTTTTTTTTCGGAGTCACCTAGTGCAG”: the binding signal is 18400 fluorescence intensity (a.u.).

In the case of “ATTTTTTATGGGTGTTTGGTTAGTGGGTGGGAGTGGGATACGGAGTCACCTAGTGCAG”, the binding signal is 12000 fluorescence intensity (a.u.).

In the case of “TGACGCCGTTGGTTTTTTTAAACATGTTTGACCATTCGTCCGGAGTCACCTAGTGCAG”, the binding signal was 8990 fluorescence intensity (a.u.).

In the case of “TTCGTATTTGTTTCCGTATCCGGATTATTCATATTCGTTTCGGAGTCACCTAGTGCAG”, the binding signal is 8050 fluorescence intensity (a.u.).

As for “TTTCGTGATTTTCCCCGGTTGGCCACTACTTTTGCGATTTCGGAGTCACCTAGTGCAG”, the binding signal was 9570 fluorescence intensity (a.u.).

For the sequence “CTCTCTCTCTCTCTCTCTCTCTCTCTCTTCGCCGCGCGGCCGGAGTCACCTAGTGCAG”, the binding signal is 18300 fluorescence intensity (a.u.).

For “TTTATTGTTGTTTTTGGGTTGGTTTGGTTTGATTCCGATGCGGAGTCACCTAGTGCAG”, the binding signal is 9120 fluorescence intensity (a.u.).

Consider “TATTCTGTTGTATTATGATATTATATATATTTTTCTTCGACGGAGTCACCTAGTGCAG”, for which the binding signal is 8980 fluorescence intensity (a.u.).

Take “CGCGCCGCCCGCCGTCCCCATGCCACCGCGCTGCCCGCCGCGGAGTCACCTAGTGCAG”: the binding signal was 10200 fluorescence intensity (a.u.).

As for “TCCGTGTCCAATGTTTGACCATCCGTCTTATTTAAAAAAACGGAGTCACCTAGTGCAG”, the binding signal was 8070 fluorescence intensity (a.u.).

In the case of “CCCTCCTTCCCTTTTAGTGGGTCTGTTTTCTTGGAGCGCGCGGAGTCACCTAGTGCAG”, the binding signal was 8600 fluorescence intensity (a.u.).

“GATTTGATGGATTTGTTGAGAGATATGCTTCTTAAGCCAACGGAGTCACCTAGTGCAG”: the binding signal was 8300 fluorescence intensity (a.u.).

Regarding “GGCGGCGGCGGAGGAGGAGGAGGGGAGGGGAGCACGAGCGCGGAGTCACCTAGTGCAG”, the binding signal is 17400 fluorescence intensity (a.u.).

As to “CATCCTTCTCCGCGGCCATTTCTTGGAGCAAATCTCATTTCGGAGTCACCTAGTGCAG”, the binding signal is 8420 fluorescence intensity (a.u.).

Take “TATACTCCCTCCATTTCAAAATGTTTGACACCGTTGACTTCGGAGTCACCTAGTGCAG”: the binding signal is 9590 fluorescence intensity (a.u.).

In the case of “CTCGCCGCCGGCCTCCTCCACCACCACCGACGACTCCGACCGGAGTCACCTAGTGCAG”, the binding signal was 8430 fluorescence intensity (a.u.).

As for “GGGGTGGACTGGGGTGTTTGGCTGCGTGAGTGCGGAGCGGCGGAGTCACCTAGTGCAG”, the binding signal was 8920 fluorescence intensity (a.u.).

With “TTTTAAAACTGCTGGGATTTTGCTTTCTGTTTCTTCAATGCGGAGTCACCTAGTGCAG”, the binding signal is 10900 fluorescence intensity (a.u.).

“GGTGCGTGGGTGGTGGTCTTTTTCTTTTTCCTAGTTACGACGGAGTCACCTAGTGCAG”: the binding signal was 29400 fluorescence intensity (a.u.).

On to “TGATATCTTTTTCTTTAATGACTTTCCGTGTTTTCAACGTCGGAGTCACCTAGTGCAG”, for which the binding signal is 8090 fluorescence intensity (a.u.).

As for “ATCGCCATATAGGCGCCACGTGGAACGAAGACTCGGTCAACGGAGTCACCTAGTGCAG”, the binding signal is 9350 fluorescence intensity (a.u.).

Turning to “TCCCCTCTCTGTTGTCATCGTCTTCCTTTCCTTTCCTTTCCGGAGTCACCTAGTGCAG”, the binding signal is 8230 fluorescence intensity (a.u.).

As for “ATTGGATGTTAAGTTGTGTTTTTGCTGTTTCATGGTTTTACGGAGTCACCTAGTGCAG”, the binding signal was 11400 fluorescence intensity (a.u.).

“AAATGTGCTAAAAAGTCAACGGTGTCAAACATTTCGAAATCGGAGTCACCTAGTGCAG”: the binding signal was 16400 fluorescence intensity (a.u.).

Take “TATTTTCCGTGTGTACCGTTCCGGTTATCAATACCAGCGCCGGAGTCACCTAGTGCAG”: the binding signal is 8380 fluorescence intensity (a.u.).

In the case of “GATCAACGAACACTCGTGGGCCGTAGGCGGAGGCGCAAGTCGGAGTCACCTAGTGCAG”, the binding signal was 62600 fluorescence intensity (a.u.).

Turning to “ACCCGCTTCTCGTCTCCTCGTCTCCTCGTTCGTCTCTCGCCGGAGTCACCTAGTGCAG”, the binding signal was 18000 fluorescence intensity (a.u.).

For the sequence “ATTGGGCTGGAATGAGATTCACGGGAGGGTAACTGGCGGTCGGAGTCACCTAGTGCAG”, the binding signal is 12300 fluorescence intensity (a.u.).

Turning to “AGACATTCTCCATTTTCTTTCTTCTCTTCACTCACACTCACGGAGTCACCTAGTGCAG”, the binding signal is 8800 fluorescence intensity (a.u.).

Regarding “TGACACCGTTGACTTTTTTGTCTAAAGTTTAACCATTCGTCGGAGTCACCTAGTGCAG”, the binding signal was 32400 fluorescence intensity (a.u.).

For the sequence “TTTCTTTTTTTTGCCTACCTTTACTTTACACCAAAAACTGCGGAGTCACCTAGTGCAG”, the binding signal is 8630 fluorescence intensity (a.u.).

In the case of “CGCTCCACCACCCGCCCGCTCGCCCATTTCCTCTCCCTTTCGGAGTCACCTAGTGCAG”, the binding signal was 12300 fluorescence intensity (a.u.).

On to “GTGTGGTCGTCGTGTCGGCGGCGGCGGCGGCGGCGGGAGGCGGAGTCACCTAGTGCAG”, for which the binding signal is 14300 fluorescence intensity (a.u.).

Regarding “CTGGGTGGGGAATTGGTTTAGTGAAGGATTAGTTGCTGATCGGAGTCACCTAGTGCAG”, the binding signal is 9770 fluorescence intensity (a.u.).

On to “CGAGTCTTTTGTGCGGGTGGTTGGGGCGTGGGCGGTGGCGCGGAGTCACCTAGTGCAG”, for which the binding signal was 23100 fluorescence intensity (a.u.).

Take “CAAAACAGCCGCGTTTTGGCTCACTAGTCACTTGTTTGACCGGAGTCACCTAGTGCAG”: the binding signal is 9710 fluorescence intensity (a.u.).

As to “GGGAATATTAGTGGGATGGGGATGAGGAATTGAGGAAGAACGGAGTCACCTAGTGCAG”, the binding signal was 13400 fluorescence intensity (a.u.).

With “TACCGAACCTTTGGCATATTGACCCTTTTGGCCTTTTATACGGAGTCACCTAGTGCAG”, the binding signal was 12200 fluorescence intensity (a.u.).

As for “CCTCACCGATGGATTTTTTAGCCCGATCCTACCCCTCCTACGGAGTCACCTAGTGCAG”, the binding signal is 10500 fluorescence intensity (a.u.).

For the sequence “TCCAGTTTTGGTCTGGGTGATGTGTCATGTTCTGATTGGCCGGAGTCACCTAGTGCAG”, the binding signal is 8180 fluorescence intensity (a.u.).

Source of the values: paper PMC7819943, “Rice protein-binding microarrays: a tool to detect cis-acting elements near promoter regions in rice”.
